Changes are numbered by the printed parent chain.

Holding throughout (test): PBM; 200 nM protein, PBS
Holding throughout (conditions): dsDNA, one strand shown

In test [1] the target is CRX (Homo sapiens, UniProt O43186 26-111).
The next test has as its target PITX2 (Homo sapiens, UniProt Q99697 72-157).
Test [2] concerns the target CRX (Homo sapiens, UniProt O43186 26-111, R41L).
The target of test [3] is CRX (Homo sapiens, UniProt O43186 26-111, E42D).
In test [4] the target is T1, NKX2-4 (Homo sapiens, UniProt Q9H2Z4 175-261, P217L).
T1 sequence: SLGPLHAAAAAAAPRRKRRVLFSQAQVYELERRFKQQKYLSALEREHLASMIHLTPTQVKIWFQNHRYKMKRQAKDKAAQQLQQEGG

Test [5] concerns the target HOXB9 (Homo sapiens, UniProt P17482 171-250, T197M).
Test [6] has as its target T2, NKX2-4 (Homo sapiens, UniProt Q9H2Z4 175-261, T231S).
T2 sequence: T1 sequence with L43P, T57S

Test [7] addresses T3, NKX2-4 (Homo sapiens, UniProt Q9H2Z4 175-261).
T3 sequence: T1 sequence with L43P

Test [8] has as its target HOXB9 (Homo sapiens, UniProt P17482 171-250).
In test [9] the target is T4, NKX2-4 (Homo sapiens, UniProt Q9H2Z4 175-261, R246Q).
T4 sequence: T1 sequence with L43P, R72Q

In test [10] the target is HOXB9 (Homo sapiens, UniProt P17482 171-250, R186Q).
Chain of HOXB9 (Homo sapiens, UniProt P17482 171-250, R186Q) (P17482 171-250 R186Q): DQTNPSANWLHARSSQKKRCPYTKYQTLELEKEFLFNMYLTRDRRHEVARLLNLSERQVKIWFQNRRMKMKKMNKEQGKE

Chain of CRX (Homo sapiens, UniProt O43186 26-111, E42D) (O43186 26-111 E42D): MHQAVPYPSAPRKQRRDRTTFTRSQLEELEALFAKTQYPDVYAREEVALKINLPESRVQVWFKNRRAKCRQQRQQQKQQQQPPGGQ
Chain of CRX (Homo sapiens, UniProt O43186 26-111, R41L) (O43186 26-111 R41L): as the sequence (O43186 26-111 E42D) above, with R16L, D17E counted along it
Chain of CRX (Homo sapiens, UniProt O43186 26-111) (O43186 26-111): as the sequence (O43186 26-111 E42D) above, with D17E counted along it
Chain of HOXB9 (Homo sapiens, UniProt P17482 171-250) (P17482 171-250): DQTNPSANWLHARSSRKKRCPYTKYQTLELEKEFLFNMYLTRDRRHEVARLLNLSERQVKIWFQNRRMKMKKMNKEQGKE
Chain of HOXB9 (Homo sapiens, UniProt P17482 171-250, T197M) (P17482 171-250 T197M): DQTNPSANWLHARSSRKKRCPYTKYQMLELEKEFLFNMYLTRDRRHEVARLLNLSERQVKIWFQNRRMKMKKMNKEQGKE

On to GTAATCCA, for which the binding signal in the test with CRX [1] is 12.9 upbm affinity estimate (log intensity, higher = more binding, comparable within an allelic series); in the test with PITX2 it was 12.9 upbm affinity estimate (log intensity, higher = more binding, comparable within an allelic series); with CRX [2] it was 12.7 upbm affinity estimate (log intensity, higher = more binding, comparable within an allelic series).

With ACACTACC, the binding signal with CRX [1] is 8.32 upbm affinity estimate (log intensity, higher = more binding, comparable within an allelic series); with CRX [3], 8.19 upbm affinity estimate (log intensity, higher = more binding, comparable within an allelic series); with CRX [2] it was 8.34 upbm affinity estimate (log intensity, higher = more binding, comparable within an allelic series).

Regarding ACCGCACC, the binding signal in the test with CRX [1] is 8.25 upbm affinity estimate (log intensity, higher = more binding, comparable within an allelic series); with CRX [3], 8.39 upbm affinity estimate (log intensity, higher = more binding, comparable within an allelic series); with CRX [2], 8.35 upbm affinity estimate (log intensity, higher = more binding, comparable within an allelic series).

Consider ACACGCCC, for which the binding signal with CRX [1] is 8.11 upbm affinity estimate (log intensity, higher = more binding, comparable within an allelic series); in the test with CRX [3] it was 8.24 upbm affinity estimate (log intensity, higher = more binding, comparable within an allelic series); with CRX [2], 8.26 upbm affinity estimate (log intensity, higher = more binding, comparable within an allelic series).

Regarding GAACGTTC, the binding signal with CRX [1] is 8.02 upbm affinity estimate (log intensity, higher = more binding, comparable within an allelic series); in the test with CRX [3], 7.99 upbm affinity estimate (log intensity, higher = more binding, comparable within an allelic series); with CRX [2] it was 8.07 upbm affinity estimate (log intensity, higher = more binding, comparable within an allelic series).

AGATTAAC: the binding signal with CRX [1] is 12.9 upbm affinity estimate (log intensity, higher = more binding, comparable within an allelic series); with PITX2, 12.7 upbm affinity estimate (log intensity, higher = more binding, comparable within an allelic series); with CRX [2], 12.6 upbm affinity estimate (log intensity, higher = more binding, comparable within an allelic series).

For GAACGCCC, the binding signal is 8.05 upbm affinity estimate (log intensity, higher = more binding, comparable within an allelic series) with CRX [1]; 8.12 upbm affinity estimate (log intensity, higher = more binding, comparable within an allelic series) with CRX [3]; 8.13 upbm affinity estimate (log intensity, higher = more binding, comparable within an allelic series) with CRX [2].

In the case of AGGCTTAA, the binding signal in the test with CRX [1] was 12.8 upbm affinity estimate (log intensity, higher = more binding, comparable within an allelic series); with CRX [2], 12.1 upbm affinity estimate (log intensity, higher = more binding, comparable within an allelic series).

Consider AATATTAC, for which the binding signal in the test with CRX [1] is 10.1 upbm affinity estimate (log intensity, higher = more binding, comparable within an allelic series); with CRX [3], 9.84 upbm affinity estimate (log intensity, higher = more binding, comparable within an allelic series); in the test with CRX [2], 9.61 upbm affinity estimate (log intensity, higher = more binding, comparable within an allelic series).

AGAGGGCC: the binding signal with NKX2-4 [4] was 11.7 upbm affinity estimate (log intensity, higher = more binding, comparable within an allelic series); with HOXB9 [5], 8.51 upbm affinity estimate (log intensity, higher = more binding, comparable within an allelic series); with NKX2-4 [6] it was 12 upbm affinity estimate (log intensity, higher = more binding, comparable within an allelic series); with NKX2-4 [7], 11.7 upbm affinity estimate (log intensity, higher = more binding, comparable within an allelic series); in the test with HOXB9 [8] it was 8.69 upbm affinity estimate (log intensity, higher = more binding, comparable within an allelic series); with NKX2-4 [9], 11.9 upbm affinity estimate (log intensity, higher = more binding, comparable within an allelic series). Moreover, the binding signal with HOXB9 [10] was 8.57 upbm affinity estimate (log intensity, higher = more binding, comparable within an allelic series).

On to ATAAAACC, for which the binding signal with CRX [1] was 10.7 upbm affinity estimate (log intensity, higher = more binding, comparable within an allelic series); with CRX [3], 10.4 upbm affinity estimate (log intensity, higher = more binding, comparable within an allelic series); with CRX [2] it was 10.2 upbm affinity estimate (log intensity, higher = more binding, comparable within an allelic series).

Take GGGCTTAA: the binding signal was 12.7 upbm affinity estimate (log intensity, higher = more binding, comparable within an allelic series) in the test with CRX [1]; 12.7 upbm affinity estimate (log intensity, higher = more binding, comparable within an allelic series) in the test with PITX2; 12.1 upbm affinity estimate (log intensity, higher = more binding, comparable within an allelic series) with CRX [2].

Regarding CGTATACG, the binding signal with CRX [1] was 8.46 upbm affinity estimate (log intensity, higher = more binding, comparable within an allelic series); in the test with CRX [3] it was 8.43 upbm affinity estimate (log intensity, higher = more binding, comparable within an allelic series); in the test with CRX [2], 8.43 upbm affinity estimate (log intensity, higher = more binding, comparable within an allelic series).

With CTTAAGCC, the binding signal with CRX [1] was 12.7 upbm affinity estimate (log intensity, higher = more binding, comparable within an allelic series); in the test with CRX [2], 11.9 upbm affinity estimate (log intensity, higher = more binding, comparable within an allelic series).

As to CGAGCACG, the binding signal in the test with CRX [1] is 8.2 upbm affinity estimate (log intensity, higher = more binding, comparable within an allelic series); with CRX [3] it was 8.12 upbm affinity estimate (log intensity, higher = more binding, comparable within an allelic series); with CRX [2], 8.16 upbm affinity estimate (log intensity, higher = more binding, comparable within an allelic series).

GTTTAAAA: the binding signal in the test with CRX [1] is 9.91 upbm affinity estimate (log intensity, higher = more binding, comparable within an allelic series); with CRX [3], 9.79 upbm affinity estimate (log intensity, higher = more binding, comparable within an allelic series); with CRX [2], 9.59 upbm affinity estimate (log intensity, higher = more binding, comparable within an allelic series).

For the sequence AGATTAGG, the binding signal with CRX [1] was 12.7 upbm affinity estimate (log intensity, higher = more binding, comparable within an allelic series); in the test with PITX2, 12.3 upbm affinity estimate (log intensity, higher = more binding, comparable within an allelic series); with CRX [2] it was 12.2 upbm affinity estimate (log intensity, higher = more binding, comparable within an allelic series).

For the origin of these results see publication PMC11006913.
